Measured values as given in the supplement of paper PMC6555819.

Tests used:
Assay in all cases: PBM binding z-score (relative to random genomic background probes); higher = stronger binding; sequences stand for … in GC…GCGATTGACAGCGTAGAATGAAGG
[1] = system: FXR:RXRa (NR concentration 270 nM, RXRa partner concentration 90 nM)
Method in brief: (§1)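 Ligand-free nuclear receptor dimers were bound for 1 h to custom Agilent 4×180K protein-binding microarrays. Detection used antibodies against each partner (one per run). Binding z-scores rest on regression-normalized fluorescence, with random background probes as the reference.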

[2] = system: LXRa:RXRa (NR concentration 270 nM, RXRa partner concentration 90 nM)
Method in brief: as §1

[3] = system: LXRa homodimer (NR concentration 270 nM)
Method in brief: as §1

[4] = system: LXRb:RXRa (NR concentration 270 nM, RXRa partner concentration 90 nM)
Method in brief: as §1

[5] = system: LXRb homodimer (NR concentration 270 nM)
Method in brief: as §1

[6] = system: PPARa:RXRa (NR concentration 270 nM, RXRa partner concentration 90 nM)
Method in brief: as §1

[7] = system: PPARg:RXRa (NR concentration 180 nM, RXRa partner concentration 90 nM)
Method in brief: as §1

[8] = system: PPARg:RXRa 270nM:90nM, anti-RXR (NR concentration 270 nM, RXRa partner concentration 90 nM)
Method in brief: as §1

[9] = system: PPARg:RXRa 30nM:10nM, anti-RXR (NR concentration 30 nM, RXRa partner concentration 10 nM)
Method in brief: as §1

[10] = system: PPARg:RXRa 90nM:30nM, anti-RXR (NR concentration 90 nM, RXRa partner concentration 30 nM)
Method in brief: as §1

[11] = system: PPARg:RXRa DBDmut IVT, anti-RXR (DBD mutation: RXRa K156A/R161A, NR concentration 270 nM, RXRa partner concentration 90 nM)
Method in brief: as §1

[12] = system: PPARg:RXRa IVT, anti-PPARg (NR concentration 270 nM, RXRa partner concentration 90 nM)
Method in brief: as §1

[13] = system: PPARg DBDmut:RXRa IVT, anti-PPARg (DBD mutation: PPARg1 K132A/R137A, NR concentration 270 nM, RXRa partner concentration 90 nM)
Method in brief: as §1

[14] = system: PPARg DBDmut IVT, anti-PPARg (DBD mutation: PPARg1 K132A/R137A, NR concentration 270 nM)
Method in brief: as §1

[15] = system: PPARg homodimer (NR concentration 180 nM)
Method in brief: as §1

[16] = system: PXR:RXRa (NR concentration 270 nM, RXRa partner concentration 90 nM)
Method in brief: as §1

[17] = system: PXR homodimer (NR concentration 270 nM)
Method in brief: as §1

[18] = system: RARa:RXR (NR concentration 270 nM, RXRa partner concentration 90 nM)
Method in brief: as §1

[19] = system: RARa homodimer (NR concentration 270 nM)
Method in brief: as §1

[20] = system: RARb:RXRa (NR concentration 270 nM, RXRa partner concentration 90 nM)
Method in brief: as §1

Sequence	PBM binding z-score [1]	PBM binding z-score [2]	PBM binding z-score [3]	PBM binding z-score [4]	PBM binding z-score [5]	PBM binding z-score [6]	PBM binding z-score [7]	PBM binding z-score [8]	PBM binding z-score [9]	PBM binding z-score [10]	PBM binding z-score [11]	PBM binding z-score [12]	PBM binding z-score [13]	PBM binding z-score [14]	PBM binding z-score [15]	PBM binding z-score [16]	PBM binding z-score [17]	PBM binding z-score [18]	PBM binding z-score [19]	PBM binding z-score [20]
ATATGTTGGTTATCGGGTCATTCAGTTTGCGCAT	2.39	2.42	1.49	2.76	1.77	2.86	1.7	2.19	0.577	1.65	2.6	3.36	1.53	2.49	2.81	3.49	7.6	3.19	2.08	2.05
TCTATTAGTCGAAGGGCAACCGACGAGTCCGTTT	0.678	0.643	0.0615	0.638	0.475	0.751	0.274	2.2	3.57	2.77	2.28	0.642	0.468	0.866	0.702	0.597	0.535	0.379	0.63	1.36
CGAACTAGGTCATCCAGGACAATGAATACATTGA	4.61	2.74	0.73	2.14	0.294	4.83	7.88	6.22	4.07	6.1	7.89	8.42	3.32	1.7	1.95	2.1	2.1	2.31	0.706	3.87
TCTCGGAGGACAGGAAAGGTCAGAGCTCGACATC	2.63	3.06	1.44	2.83	-0.216	3.23	0.566	2.15	2.51	1.96	1.51	0.852	-0.54	-0.498	2.25	3.36	0.759	3.62	0.692	3.9
TTATATAGGTAAACAGGTGAAAGTCCGTAAGTTA	0.62	0.679	0.481	0.738	0.246	3.31	5.61	4.75	2.93	4.41	6.54	6.8	2.26	1.83	1.4	0.532	0.398	0.957	1.15	0.687
AGTCAAAGTTCATCTAAGTAACGTAAGATATGCT	6.46	5.91	4.97	3.59	1.65	4.76	6.53	6.27	3.47	5.55	0.404	2.37	0.832	1.41	2.51	4.78	4.97	3.48	1.03	5.03
AGAATGAGGTTTTACGTAGATCAGGGAAGAAAGT	-0.139	-0.0557	-0.184	-0.13	-0.304	-0.000129	0.251	-0.0665	0.263	0.297	0.314	-0.118	0.643	0.771	0.322	0.0449	0.0851	0.000653	0.0667	-0.00199
CCTACTGGGCAAAAGGTCATTGATTCCAATGCTC	4.38	5.09	3.89	4.36	0.466	5.57	10.4	9.29	9.17	9.67	2.57	5.1	-0.086	-0.781	3.07	4.91	1.5	5.73	1.77	4.35
TCTAGTTGATCACGGAGGTCACACACGACGGGTA	2.88	3.08	1.8	3.27	0.399	3.76	2.09	3.19	3.41	2.99	1.39	2.26	0.727	1.1	2.02	4.29	1.44	4.94	0.922	3.24
CCGACTGCGGCATAAGGTTACCATAAGCCAGCCC	0.434	1.84	-0.038	0.877	-0.74	0.702	0.575	0.243	-0.468	-0.29	-0.303	-0.677	-0.568	-0.753	0.108	0.121	-0.316	0.892	0.0382	0.791
ACTAGAAGGCCAAGTTTGGGTCACTCAAACAAAG	0.681	0.517	-0.0475	0.902	-0.474	1.52	0.293	0.723	-0.386	0.134	0.0334	1.25	-0.516	-0.287	0.742	1.2	-0.219	2.15	-0.267	2.71
GATACAGGGTCAGCTAGAGGCCCGAGTATGGAAA	4.27	2.31	-0.511	1.8	-0.813	4.42	3.6	3.1	0.492	1.92	0.969	2.18	-0.156	-0.833	1.37	1.72	-0.766	2.93	-0.152	3.83
CGTCCAAGGTCATAGAAGGTCAGTGAAGACAGAT	7.45	7.22	4.12	5.81	0.783	5.53	5.05	5.64	2.37	4.36	3.2	4.17	0.653	0.867	2.94	6.39	3.15	5.72	1.77	5.41
AGAATGCGGTTATTAAGATCAGGGAATTGCGGTC	-0.258	-0.138	-0.259	-0.43	-0.728	-0.484	0.0333	-0.202	-0.149	-0.182	-0.161	0.143	-0.136	-0.574	-0.18	-0.396	0.0419	-0.457	0.329	-0.0684
